In PubChem BioAssay (NCATS):
Inconclusive results are not listed.

Experiment: qHTS Assay for Lipid Storage Modulators (AID 1519)
Conditions: Drosophila S3 cells, BODIPY lipid droplet/cell ratio, laser cytometry; measured here: cell count channel max response; cells loaded with oleic acid
Method in brief: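 Cells seeded at 5,000 per well were treated with compounds over a concentration series and loaded with oleic acid (400 uM, as added). Lipid droplet fluorescence (488 nm excitation, 500-530 nm channel) was read by laser-scanning cytometry and normalized to 20 uM Triacsin C.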

SMILES | max response [%]
CC(=O)N1CCC2(CC1)CN(Cc1ccccc1)C2 | -1.63
Cn1cccc1C(=O)N1CCC2(CCN(C(=O)Nc3cccc(F)c3)CC2)CC1 | 18.2
COCC(=O)N1CCC2(CC1)CCN(C(=O)Nc1ccc(OC)cc1)CC2 | 13.2
COC(=O)N1CCC[C@@]2(CCN(c3ccncc3)C2)C1 | 18.5
COC(=O)N1CCC2(CCN(C(=O)NC(C)C)CC2)CC1 | 7.58
O=C(Nc1cccc(F)c1)N1CCC2(CCNCC2)CC1 | 17.4
O=S(=O)(c1ccccc1)N1CCC2(CCN(C(c3ccccc3)c3ccccc3)CC2)CC1 | 11.2
CC(C)NC(=O)N1CC[C@@]2(CCCN(C(=O)c3cccn3C)C2)C1 | -17.7
CS(=O)(=O)N1CCC2(CCN(c3ccccc3)CC2)CC1 | 20.7
CC(C)NC(=O)N1CC[C@@]2(CCCN(C(=O)Oc3ccccc3)C2)C1 | 8.74
COc1ccc(NC(=O)N2CC[C@@]3(CCCNC3)C2)cc1 | -3.47
O=C(c1ccncc1)N1CCC2(CC1)CN(c1ncccn1)C2 | 22.4
COc1ccc(NC(=O)N2CC3(CCN(C(=O)c4cccn4C)CC3)C2)cc1 | 8.75
COC(=O)N1CCC2(CC1)CN(C(=O)Nc1ccccc1)C2 | -14.6
COc1ccccc1CN1CC[C@@]2(CCCN(C(=O)c3c(C)noc3C)C2)C1 | 6.8
CC(=O)N1CCC[C@@]2(CCN(Cc3ccccc3)C2)C1 | 8.55
O=C(c1csnn1)N1CCC2(CCCN(Cc3cc(C(F)(F)F)cc(C(F)(F)F)c3)C2)CC1 | 21.4
CS(=O)(=O)N1CCC2(CC1)CN(C(=O)Nc1ccccc1)C2 | 6.27
O=C(Nc1cccc(F)c1)N1CCC2(CC1)CCN(C(=O)c1csnn1)CC2 | 12.6
COCC(=O)N1CCC2(CCCN(C(=O)Nc3cccc(F)c3)C2)CC1 | 4.52

SMILES | max response [%]
COc1ccc(NC(=O)N2CCC3(CC2)CCN(C(=O)c2cnccn2)CC3)cc1 | 7.1
O=C(Nc1ccccc1)N1CCC2(CC1)CCN(C(=O)c1csnn1)CC2 | 16.6
COC(=O)N1CCC[C@@]2(CCN(C(=O)Nc3ccccc3)C2)C1 | -3.53
COc1ccc(C(=O)N2CCC3(CCCN(Cc4ccncc4)C3)CC2)cc1 | 2.99
O=C(c1cc(C(F)(F)F)cc(C(F)(F)F)c1)N1CCC[C@@]2(CCN(Cc3ccncc3)C2)C1 | 20.1
COc1ccc(NC(=O)N2CC3(CCN(C(=O)c4c(C)noc4C)CC3)C2)cc1 | 5.82
O=C(Nc1ccccc1)N1CCC2(CC1)CCN(C(=O)c1cnccn1)CC2 | 7.98
COC(=O)N1CCC2(CC1)CN(c1cccc(-c3ccccc3)c1)C2 | 23.2
COCC(=O)N1CCC[C@@]2(CCN(c3ncccn3)C2)C1 | 19.1
O=C(Nc1cccc(F)c1)N1CC2(CCN(C(=O)c3csnn3)CC2)C1 | 2.11
COCC(=O)N1CCC2(CC1)CN(C(=O)Nc1cccc(C#N)c1)C2 | 8.59
CC(C)NC(=O)N1CCC2(CC1)CCN(S(C)(=O)=O)CC2 | 6.33
O=C(c1csnn1)N1CCC2(CC1)CN(c1ccncc1)C2 | 4.32
COCC(=O)N1CCC2(CC1)CCN(C(=O)Nc1cccc(F)c1)CC2 | 10.1
O=C(c1cnccn1)N1CCC2(CCN(Cc3nccs3)CC2)CC1 | -0.576
CC(=O)N1CCC2(CC1)CN(c1ccncc1)C2 | 11.6
CS(=O)(=O)N1CCC2(CCN(C(=O)Nc3cccc(F)c3)CC2)CC1 | 4.7
O=C(Nc1ccccc1)N1CC[C@@]2(CCCN(C(=O)c3ccco3)C2)C1 | 5.04
CS(=O)(=O)N1CCC[C@@]2(CCN(C(=O)Nc3ccccc3)C2)C1 | 16.4
Cc1noc(C)c1C(=O)N1CCC[C@@]2(CCN(C(=O)NC(C)C)C2)C1 | 13.4

Same assay, conditions: Drosophila S3 cells, BODIPY lipid droplet/cell ratio, laser cytometry; measured here: lipid channel max response; cells loaded with oleic acid

SMILES | max response [%]
CC(=O)N1CCC2(CC1)CN(Cc1ccccc1)C2 | -1.86
Cn1cccc1C(=O)N1CCC2(CCN(C(=O)Nc3cccc(F)c3)CC2)CC1 | 25.2
COCC(=O)N1CCC2(CC1)CCN(C(=O)Nc1ccc(OC)cc1)CC2 | 20.1
COC(=O)N1CCC[C@@]2(CCN(c3ccncc3)C2)C1 | 26.2
COC(=O)N1CCC2(CCN(C(=O)NC(C)C)CC2)CC1 | 13.7
O=C(Nc1cccc(F)c1)N1CCC2(CCNCC2)CC1 | 23.2
O=S(=O)(c1ccccc1)N1CCC2(CCN(C(c3ccccc3)c3ccccc3)CC2)CC1 | 22.7
CC(C)NC(=O)N1CC[C@@]2(CCCN(C(=O)c3cccn3C)C2)C1 | -8.74
CS(=O)(=O)N1CCC2(CCN(c3ccccc3)CC2)CC1 | 29.9
CC(C)NC(=O)N1CC[C@@]2(CCCN(C(=O)Oc3ccccc3)C2)C1 | 17.3
COc1ccc(NC(=O)N2CC[C@@]3(CCCNC3)C2)cc1 | -5.51
O=C(c1ccncc1)N1CCC2(CC1)CN(c1ncccn1)C2 | 23.6
COc1ccc(NC(=O)N2CC3(CCN(C(=O)c4cccn4C)CC3)C2)cc1 | 21.6
COC(=O)N1CCC2(CC1)CN(C(=O)Nc1ccccc1)C2 | -8.35
COc1ccccc1CN1CC[C@@]2(CCCN(C(=O)c3c(C)noc3C)C2)C1 | 12.8
CC(=O)N1CCC[C@@]2(CCN(Cc3ccccc3)C2)C1 | 16.4
O=C(c1csnn1)N1CCC2(CCCN(Cc3cc(C(F)(F)F)cc(C(F)(F)F)c3)C2)CC1 | 17.2
CS(=O)(=O)N1CCC2(CC1)CN(C(=O)Nc1ccccc1)C2 | 16.7
O=C(Nc1cccc(F)c1)N1CCC2(CC1)CCN(C(=O)c1csnn1)CC2 | 21.6
COCC(=O)N1CCC2(CCCN(C(=O)Nc3cccc(F)c3)C2)CC1 | 14.2

SMILES | max response [%]
COc1ccc(NC(=O)N2CCC3(CC2)CCN(C(=O)c2cnccn2)CC3)cc1 | 18.9
O=C(Nc1ccccc1)N1CCC2(CC1)CCN(C(=O)c1csnn1)CC2 | 23.2
COC(=O)N1CCC[C@@]2(CCN(C(=O)Nc3ccccc3)C2)C1 | 3.51
COc1ccc(C(=O)N2CCC3(CCCN(Cc4ccncc4)C3)CC2)cc1 | 8.92
O=C(c1cc(C(F)(F)F)cc(C(F)(F)F)c1)N1CCC[C@@]2(CCN(Cc3ccncc3)C2)C1 | 28.8
COc1ccc(NC(=O)N2CC3(CCN(C(=O)c4c(C)noc4C)CC3)C2)cc1 | 14.2
O=C(Nc1ccccc1)N1CCC2(CC1)CCN(C(=O)c1cnccn1)CC2 | 21.7
COC(=O)N1CCC2(CC1)CN(c1cccc(-c3ccccc3)c1)C2 | 29.4
COCC(=O)N1CCC[C@@]2(CCN(c3ncccn3)C2)C1 | 20.3
O=C(Nc1cccc(F)c1)N1CC2(CCN(C(=O)c3csnn3)CC2)C1 | 8.72
COCC(=O)N1CCC2(CC1)CN(C(=O)Nc1cccc(C#N)c1)C2 | 11
CC(C)NC(=O)N1CCC2(CC1)CCN(S(C)(=O)=O)CC2 | 5.94
O=C(c1csnn1)N1CCC2(CC1)CN(c1ccncc1)C2 | 5.47
COCC(=O)N1CCC2(CC1)CCN(C(=O)Nc1cccc(F)c1)CC2 | 10.7
O=C(c1cnccn1)N1CCC2(CCN(Cc3nccs3)CC2)CC1 | 4.52
CC(=O)N1CCC2(CC1)CN(c1ccncc1)C2 | 16.2
CS(=O)(=O)N1CCC2(CCN(C(=O)Nc3cccc(F)c3)CC2)CC1 | 11.5
O=C(Nc1ccccc1)N1CC[C@@]2(CCCN(C(=O)c3ccco3)C2)C1 | 7.34
CS(=O)(=O)N1CCC[C@@]2(CCN(C(=O)Nc3ccccc3)C2)C1 | 17.6
Cc1noc(C)c1C(=O)N1CCC[C@@]2(CCN(C(=O)NC(C)C)C2)C1 | 18.4
